# KB-V1 cytotox: kills drug-selected multidrug resistant KB-V1 cells; KB-V1 MDR cells viability, CellTiter-Glo, 72 h; Potency, µM (titrated, usually from 46.1 µM), hits mostly cytotoxic; actives 3.4% (n = 400,000); AID 1347076; also: potency is read from the fitted curve at half-maximal effect; % is scaled to controls: 0 for no effect and ±100 for the full control effect; nearly all actives have a fitted effect of over 60% in size
#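 Cytotoxicity toward P-gp-expressing KB-V1 cells was determined as loss of CellTiter-Glo luminescence after 72 h at 37 degrees C. Compounds were tested in quantitative HTS format across a concentration range, with curves fitted to normalized data.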
# KB-3-1 tox: kills parental KB-3-1 adenocarcinoma cells | KB-3-1 viability, CellTiter-Glo ATP luminescence, 72 h | actives 1.4% (n = 400,000) | AID 1347075 | Potency, µM (doses to about 46.1 µM), most hits filed as cytotoxic; also: potency is read from the fitted curve at half-maximal effect; % is scaled to controls: 0 for no effect and ±100 for the full control effect; nearly all actives have a fitted effect of over 60% in size
#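 Multi-concentration cytotoxicity screen in KB-3-1 cells grown in DMEM lacking phenol red with 10% FBS. After 72 h at 37 °C with compound, ATP-dependent luminescence was recorded.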
# MCF10A rereplic: induces DNA re-replication in MCF 10a normal breast cells. MCF 10A DNA re-replication, Hoechst nuclear intensity, 48 h. Potency, µM (top dose mostly 46.1 µM), without a hit: top-dose activity, positive = re-replication, actives largely listed as activators. actives 2.9% (n = 350,000). AID 624296; also: potency is read from the fitted curve at half-maximal effect; % of control where 0% means no effect; nearly all actives have a fitted effect of over 50% in size
# IL-1B inflam inh: inflammasome signaling inhibition, IL-1 beta readout. THP-1 LPS/ATP IL-1B secretion, AlphaLISA, 16 h; hits give low values. activity change, % at 57.5 µM. actives 4.7% (n = 360,000). AID 743279; in the data active = activity change below about -50%; inconclusive = mostly about -30% to -49%; also: % is scaled to controls: 0 for no effect and ±100 for the full control effect
#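 Secreted IL-1B measured by AlphaLISA bead assay after 16 h compound exposure of THP-1 cells; compounds (final up to 57.5 uM) added 1 h before LPS (250 ng/mL) and ATP (1.25 mM) stimulation; lower signal means less secretion.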
# SW480 rereplic: induces DNA re-replication in SW480 colon adenocarcinoma cells; SW480 DNA re-replication, Hoechst DNA content imaging, 48 h; Potency, µM (titrated, usually from 46.1 µM), for inactives: at the highest dose re-replication activation, usual class: activators; actives 1.8% (n = 340,000); also: potency is read from the fitted curve at half-maximal effect; % of control where 0% means no effect; nearly all actives have a fitted effect of over 55% in size
#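 DNA re-replication was detected as more nuclei of elevated Hoechst intensity after 48 hr exposure to compound (23 nL pinned per well of 250 cells).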
# The depositor's hits bear a star; i = inactive; ? = inconclusive; nt = not tested or not shown; ! = not confirmed by another sample; [ ] = remark or other dose. Rows were chosen to be rich in hits. Some 9.9% of all compounds tested hit in one or more screens of this group. Unless noted, calls follow the shape of the dose curve; as a rule, active = well fitted curve in the direction sought with a large enough effect; inconclusive = small, poorly fitted or top-dose-only effect, or another doubt; inactive = no such curve, though single readings can be large; an effect the other way counts as inactive or inconclusive.
SMILES,KB-V1 cytotox,KB-3-1 tox,MCF10A rereplic,IL-1B inflam inh,SW480 rereplic
O=C(Nc1nc(-c2ccccc2)cs1)c1cccs1,?,i,17%,-72*,6%
COc1ccc(NC(=O)C2(C)CCN2Cc2ccccc2OC(F)F)cc1OC (centres undefined),?,i,nt,-6,nt
Cc1ncc(CN2CCC(C(=O)Nc3ccc(-n4cccn4)cc3)CC2)s1,nt,nt,3%,-6,-4%
CCc1ccc(NC(=O)C(=O)NCCc2sc(-c3ccc(C)cc3)nc2C)cc1,i,i,nt,nt,nt
Cc1c(-c2ccccc2)nc2ccccc2c1C(=O)Nc1ccncc1,i,i,3%,?,-35%
CCOC(=O)C(C)Oc1cccc2c(=O)n(CC(=O)NCCc3ccccc3)ccc12 (centres undefined),i,i,0%,-53*,3%
COc1ccc(NC(=O)N(C)[C@H]2C[C@H]3c4[nH]c5ccc(-c6ccc(OC)cc6)cc5c4CCN3C[C@H]2[C@H](C)O)cc1,?,21µM*,nt,?,nt
CCc1ccc(CNC(=O)c2cccc(-n3cnc4cccnc43)c2C)cc1,i,i,nt,nt,nt
COc1cc(Cn2c3ccc(NC(=O)NCc4ccc(F)cc4)cc3c(=O)n2C)ccc1F,i,9.2µM*,nt,61,nt
CNc1ccccc1C(C)(C)c1cc(-c2ccc(F)cc2)no1,?,8.2µM*,-5%,-8,nt
CCNc1nc(Oc2ccc(C#N)cc2)cc(C(F)(F)F)n1,3.3µM*,18µM*,-14%,-57*,9%
CCc1c(C)[nH]c2c1C(=O)[C@H](CN1CCOCC1)CC2,nt,nt,1%[20.6 µM],nt,-12%[20.6 µM]
CC1(C)C(N(O)C(=O)Nc2ccc(Cl)cc2)N(c2ccc(Cl)cc2)C(=O)N1CC(=O)NN (centres undefined),i,i,?,-53*,-13%
O=C(NCCCN1CCN(c2cccc(Cl)c2)CC1)c1nc(-c2ccncc2)no1,4.1µM*,i,21%,8,-1%
CCCCNC(=O)NC1(C(F)(F)F)Oc2ccccc2O1,i,?,?,23,-2%
Cc1cc(C)cc(N/C(N)=N/c2nc(C)cc(C)n2)c1,21µM*,?,?,-102*,?
Cc1ccc(NC(=O)c2sc(-n3nc(C)c(Cc4ccc5c(c4)OCO5)c3C)nc2C)cc1C,i,i,nt,nt,nt
CC(C)C(=O)NCCc1nc2ccccc2n1C,i,i,-4%,-8,-5%
COc1ccccc1NC(=S)N=Nc1c(O)[nH]c2ccc(Br)cc12,?,2.3µM*,?,0,-1%
CCOC(=O)c1cc2c(=O)n3ccccc3nc2n(CCCOC)c1=NC(=O)c1c(-c2ccccc2Cl)noc1C,i,i,nt,nt,nt
COc1ccc([N+](=O)[O-])cc1NC(=O)C1CCCCC1C(=O)O (centres undefined),i,i,93%,8,5%
CCCOc1cccc(C(=O)Nc2ccc(CN3CCOCC3)cc2)c1,i,i,21µM*,-53*,28%
CCCS(=O)(=O)Nc1ccc2cn[nH]c2c1,i,i,-25%,11,-64%[1.84 µM]
O=C(NC(c1ccco1)c1cc(Cl)c2cccnc2c1O)c1cccs1 (centres undefined),?,i,nt,nt,nt
O=C(CN1CCN(C(=O)CNC(=O)c2ccc(-c3ccccc3)cc2)CC1)Nc1ccccc1Cl,8.2µM*,?,nt,?,nt

# Compound activity: PubChem, National Center for Advancing Translational Sciences (NCATS)
